From PubChem BioAssay AID1845224 (National Center for Advancing Translational Sciences (NCATS), 2023)
Records with an inconclusive call do not appear. The source made the active and inactive calls. Calls come from the whole dose curve; as a rule, active = well fitted curve in the direction sought with a large enough effect; inconclusive = small, poorly fitted or top-dose-only effect, or another doubt; inactive = no such curve, though single readings can be large or run the other way.

System: NanoLuc luciferase (engineered Oplophorus gracilirostris luciferase)
Test: Confirmatory Nanoluciferase (NLuc) qHTS assay for identification of artifact compounds. For activity change, negative = inhibition: % of control where 0% means no effect.
Conditions: secreted NLuc in S16 cell medium, luminescence, 5 min; series mostly up to 39 µM; activity change, negative = inhibition: at the top concentration
Procedure, shortened: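 Conditioned medium from NLuc-expressing S16 cells (diluted 1:55) was incubated with compounds for 15 min at room temperature. Nano-Glo substrate (1:100) was then added, and luminescence was read after 5 min.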
Potency is the fitted concentration of half-maximal effect.

Activity change, negative = inhibition, inactive:
Cn1cc(S(=O)(=O)N2CCCC2)cc1C(=O)Nc1ccc(C(F)(F)F)cc1 -8.69%
O=C(O)c1sc2c(c1-c1nc3ccccc3s1)CCNC2 0.752%
Cc1ccc(S(=O)(=O)N2CCN(c3nc(-c4cccs4)nc4cccnc34)CC2)cc1 -0.839%
O=C(CSc1ccnc(=O)[nH]1)NCc1ccc(F)cc1 -1.74%
O=S1(=O)N=C(Oc2ccc(-c3ccccc3)cc2)c2ccccc21 -1.14%
C[C@]12C[C@H](O)[C@H]3[C@@H](CCC4=CC(=O)CC[C@@]43C)[C@@H]1CC[C@@H]2C(=O)CO 0.994%
Oc1ccc(CCc2c(F)cccc2F)c2cccnc12 -11.6%
COc1cccc2cc(C(=O)Nc3ccc(F)c(F)c3)c(=O)oc12 -6.18%
O=C(Nc1nnc(-c2ccco2)o1)c1ccc(Cl)c(Cl)c1 9.94%
CN(C)C=O 7.7%
CC1CCN(c2ccc(-c3cccc(NS(=O)(=O)c4ccc(F)cc4F)c3)nn2)CC1 -3.08%
CN(C)c1ccc(CNC(=O)c2ccc3c(c2)N(C)C(=O)C2CCCCN32)cc1 (stereo not drawn) -7.38%
Cc1ccc2nc(-c3cccnc3)c(Nc3ccccc3C)n2c1 3.45%
Cc1ccc2[nH]c(CSc3nnc(C)s3)cc(=O)c2c1 -2.56%
O=C(NCCC1=CCCCC1)c1ccc2c(c1)N(Cc1cccc(Cl)c1)C(=O)c1ccccc1S2=O (stereo not drawn) -2.54%
CSc1ccc2nc(Nc3nnc(-c4cccs4)o3)sc2c1 -6.97%
O=C(Nc1ccccn1)c1sc2ccc([N+](=O)[O-])cc2c1Cl -4.05%
CC(C)(O)C1CC[C@@]2(C)C3CCC4[C@@]5(C)CCCC(C)(C)C5C(O)C[C@]4(C)[C@]3(C)CC[C@@H]12 (stereo partly drawn) 0.282%
O=c1oc2ccc(F)cc2cc1-c1nc(-c2cccs2)no1 -6.64%
Cc1cc(C)cc(NC(=O)CSc2oc(-c3cccs3)nc2S(=O)(=O)c2ccccc2)c1 -14.4%
Cc1ccc(S(=O)(=O)c2nnn3c2nc(NCc2ccc(F)cc2)c2sccc23)cc1C -6.1%
COc1cccc(N2CCN(c3c4c(nc5nncn35)CCC4)CC2)c1 -13.7%
COc1ccc(NC(=O)c2cnn3c(-c4ccccc4)cc(C)nc23)cc1 -17.3%
COc1ccc(-c2c3c(=O)n(C)c(=O)n(C)c3c3n2-c2ccccc2NC3c2ccccc2OC)cc1 (stereo not drawn) -3.51%
CCOC(=O)c1c(S(=O)(=O)N2CCCC(C(=O)NCc3ccc(F)cc3)C2)c(C)n(CC)c1C (stereo not drawn) -14.8%
Cc1ccc(NC(=O)c2ccc(Br)cc2)c(C(=O)c2ccccc2)c1 -3.05%
Clc1ccc(CNc2cc(-c3ccc4c(c3)OCO4)ncn2)cc1 -8.75%

Potency, active:
O=C(CCS(=O)(=O)c1nc(-c2ccc3c(c2)OCO3)cc(C(F)(F)F)n1)Nc1ccccc1C(F)(F)F 12.2 µM
